Screens deposited in PubChem by Broad Institute.
rRNA inh HTS = selective bacterial rRNA inhibition in E. coli; AID 720706; E. coli WT GFP vs humanized-ribosome RFP mutants, fluorescence, 24 h; active compounds read low; DMSO median 0, no signal -100; 350,000 tested, 1.6% active; GFP signal change (wild-type ribosome), % (concentration not given with the values);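 active means significant combined selectivity score with lowered wild-type GFP, culture density cut under 30%, mutant RFP and density less affected; inactive means any of these conditions unmet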
ERAP1 HTS inh = inhibitors of human ERAP1 aminopeptidase | Q9NZ08 | 340,000 tested, 0.15% active | inhibition, % at 10.7 µM | recombinant ERAP1, Leu-AMC fluorescence, 60 min | AID 652197;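 active means mean replicate inhibition of at least 30%, or all replicates individually reaching that 30% level; inactive means mean below 30% and not every replicate reaching it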;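 further: 0% = neutral control wells and 100% = L-leucinethiol positive control wells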
Target sequence (Q9NZ08 whole entry, looked up): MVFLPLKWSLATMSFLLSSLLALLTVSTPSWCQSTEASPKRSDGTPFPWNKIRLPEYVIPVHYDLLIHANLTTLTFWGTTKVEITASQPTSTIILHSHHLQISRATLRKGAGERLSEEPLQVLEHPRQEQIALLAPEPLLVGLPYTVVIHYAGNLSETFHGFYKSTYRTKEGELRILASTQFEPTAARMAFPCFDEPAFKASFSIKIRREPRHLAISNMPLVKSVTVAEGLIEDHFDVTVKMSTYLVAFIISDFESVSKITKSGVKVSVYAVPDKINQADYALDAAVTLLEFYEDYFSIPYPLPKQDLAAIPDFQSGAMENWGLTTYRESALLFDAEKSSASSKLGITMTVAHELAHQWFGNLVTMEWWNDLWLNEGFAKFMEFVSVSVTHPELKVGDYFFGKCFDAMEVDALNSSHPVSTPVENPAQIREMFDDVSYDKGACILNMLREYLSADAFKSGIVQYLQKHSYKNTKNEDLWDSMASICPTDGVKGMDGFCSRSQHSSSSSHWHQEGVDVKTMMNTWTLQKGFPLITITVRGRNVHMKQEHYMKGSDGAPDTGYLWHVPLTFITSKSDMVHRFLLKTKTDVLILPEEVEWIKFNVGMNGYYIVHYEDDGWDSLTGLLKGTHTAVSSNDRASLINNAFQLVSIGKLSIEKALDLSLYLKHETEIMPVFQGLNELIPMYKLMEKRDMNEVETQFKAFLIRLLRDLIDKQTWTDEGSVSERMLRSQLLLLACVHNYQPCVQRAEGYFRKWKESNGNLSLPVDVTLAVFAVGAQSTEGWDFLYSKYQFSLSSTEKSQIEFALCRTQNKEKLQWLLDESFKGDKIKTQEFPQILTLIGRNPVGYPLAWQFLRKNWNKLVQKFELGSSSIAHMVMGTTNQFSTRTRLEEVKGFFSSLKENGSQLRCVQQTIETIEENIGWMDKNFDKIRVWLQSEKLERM
PGC1a acetyl inh = lowers PGC1a acetylation signal in U2OS cells; 350,000 tested, 0.17% active; AlphaScreen anti-acetyl-lysine; with virally co-expressed GCN5 acetyltransferase; AID 651687; inhibition, % at 15.6 µM;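 active means every replicate shows inhibition of at least 40%; inconclusive means mean inhibition at least 40% but some replicate below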;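 further: 0% = neutral control wells and 100% = positive control wells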
DENV2 CPE rescue = inhibitors of DENV2 cytopathic effect | 350,000 tested, 1.7% active | DENV2-infected cells, cytopathic effect rescue, plate reader | CPE inhibition, % at 9.99 µM; in the data active means CPE inhibition above about 20%, passing the limit was not always enough; inconclusive means no clear call, values can overlap the other calls; tested in BHK-21 cells;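 further: 0% = median of neutral control wells and 100% = median of positive control wells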
CaV13 FRET inh = Primary screen for inhibitors of IQ motif and Ca2+-dependent inactivation inhibitor domain binding in CACNA1D, Förster resonance energy transfer in living cells, …; HEK cells, CFP/YFP FRET ICDI-IQ, plate reader, 10 min; percent FRET-ratio fall versus neutral wells; inhibition, % at 12.3 µM; 340,000 tested, 0.098% active;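 active means mean replicate inhibition of at least 30% and at least 1% of replicates passing that level; inconclusive means only one of the two criteria is met; inactive means neither criterion is met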;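 further: 0% = median of the neutral control wells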
GSIS activator = GLuc luminescence reporter in INS-1E cells, primary screen for activators of glucose-dependent secretion of insulin. INS-1E GLuc reporter insulin secretion, 2-3 h. activation, % at 16.6 µM. 370,000 tested, 0.61% active;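 active means lowest replicate activation of at least 40%, so every replicate reaches that level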;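 further: 0% = median of neutral control wells and 100% = median of IBMX positive control wells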
An asterisk follows results filed as active; ? = inconclusive; / = no result shown. Rows were chosen to be rich in hits. Some 3.2% of all compounds tested hit in one or more screens of this group.

SMILES | rRNA inh HTS | ERAP1 HTS inh | PGC1a acetyl inh | DENV2 CPE rescue | CaV13 FRET inh | GSIS activator
CS(=O)(=O)c1ccc(C(=O)OCC(=O)Nc2cccnc2Cl)cc1[N+](=O)[O-] | 3 | 1 | / | / | / | 118*
O=C(C1CCC1)N1CC(=O)N2[C@@H](CO)[C@@H](c3ccc(-c4ccccc4F)cc3)[C@@H]2C1 | -4 | 1 | -3 | 10 | / | -10
CN(C)C(=O)C[C@@H]1C[C@@H]2c3cc(NS(C)(=O)=O)ccc3O[C@@H]2[C@H](CO)O1 | 4 | 1 | -3 | 17 | / | 1
CCCNC(=O)C[C@H]1CC[C@@H]2[C@H](COC[C@H](O)CN2C(=O)CC)O1 | -1 | 0 | 1 | 83* | / | 0
CC1Cc2cc(C(=O)O)ccc2O1 (stereo not drawn) | / | / | 2 | / | / | /
CC/C(O)=C1\C(=O)CC(c2ccccc2)CC1=NC(C)C (stereo not drawn) | / | / | / | / | -6 | 63*
COc1ccc(NC(=O)N(C)C[C@@H]2OCCCC[C@H](C)Oc3ccc(NS(=O)(=O)c4c(C)noc4C)cc3C(=O)N([C@@H](C)CO)C[C@H]2C)cc1 | -2 | 1 | 1 | 14 | / | -3
CCCC1CC(C(=O)NC(C(C)Cl)C2OC(SC)C(O)C(O)C2O)N(C)C1 (stereo not drawn) | -32* | -1 | 5 | ? | -5 | /
C[C@@H]1CC=CC[C@@H](c2cccc(Cl)c2)NC(=O)[C@@H](C)N(C)C(=O)c2ccccc2O1 (mixture of isomers) | -56 | / | / | / | / | -27
Cn1c(SCC(=O)Nc2ccccc2F)nnc1-c1cccnc1 | 11 | / | 0 | -3 | -2 | -7
O=C(Cc1ccccn1)N1CC(=O)N2[C@@H](CO)[C@@H](c3ccc(C#CC4CCCC4)cc3)[C@@H]2C1 | 5 | -4 | -2 | 2 | / | -5
OC[C@@H]1[C@@H](c2ccc(C#Cc3ccccc3)cc2)[C@@H]2CN(Cc3ccccn3)CCCCN12 | -60 | / | / | / | / | -20
CCOc1ccc(-n2c(-c3ccccc3)c[n+]3c2CCCCC3)cc1 | -43* | -4 | / | -3 | -4 | -39
CN/S(=N/S(=O)(=O)c1ccccc1)c1ccc(C)cc1 (stereo not drawn) | / | / | -4 | / | -8 | -1
CNC(=S)Nc1cccc2[nH]ncc12 | / | / | 11 | / | -5 | /
CCOc1ccccc1C(=O)NCC(=O)OCCCOC(=O)CNC(=O)c1ccccc1OCC | -9 | 9 | 14 | 3 | -6 | 16
O=C(Nc1nnc([C@H]2C[C@H](O)[C@@H](CO)O2)s1)Nc1cccc(Cl)c1Cl | -25* | -5 | 3 | -6 | -6 | -12
O=C1Nc2ccc(F)cc2C12Nc1ccccc1-c1nnc(SCc3ccccc3)nc1O2 (stereo not drawn) | -17* | -3 | 6 | 0 | -8 | -26
C[C@H](CO)N1C[C@H](C)[C@@H](CN(C)S(C)(=O)=O)Oc2ncc(C3=CCCC3)cc2C1=O | -4 | -3 | 0 | -5 | / | 13
COC(=O)c1[nH]c2cc(OC)c(OC)cc2c1/C=N/Nc1ccccc1 | -19* | -1 | / | 5 | -4 | -11
O=[N+]([O-])c1ccc(N2CCN(S(=O)(=O)c3ccccc3)CC2)cc1NCC1CCCO1 (stereo not drawn) | / | / | / | / | -14 | 9
O=C(O)[C@H]1CCCC[C@H]1C(=O)Nc1ccc(Nc2ccccc2)cc1 | / | / | 7 | / | -4 | /
Cc1oc2c(CN3CCCC3)c(O)ccc2c(=O)c1-c1ccc(Br)cc1 | -28* | -2 | -18 | 2 | -8 | -5
COc1cc(/C(C)=N\NC(=O)CSc2nc3ccccc3n2C)ccc1O | -4 | 4 | 6 | -3 | -7 | 42*
c1ccc(Cn2c(-c3ccco3)nc3nc4ccccc4nc32)cc1 | / | / | 0 | / | -4 | /
SMILES | rRNA inh HTS | ERAP1 HTS inh | PGC1a acetyl inh | DENV2 CPE rescue | CaV13 FRET inh | GSIS activator
CCN(CC)C(=O)C1=C(C)N(CCC2=CCCCC2)C(=O)C(CC(=O)NCc2cccc3ccccc23)C1 (stereo not drawn) | / | -1 | 1 | -3 | -1 | -35
CC(OC(=O)CCN1C(=O)C2CC=CCC2C1=O)C(=O)Nc1cccc(Cl)c1 (stereo not drawn) | 1 | 2 | / | 10 | -6 | 63*
COc1cc2c(cc1OC)CC(=O)N(C)CC2 | 4 | 2 | / | 3 | -5 | /
CC(C)=C(c1ccc(Cl)cc1)c1c(N)ncnc1N | -21* | 0 | 3 | 10 | -8 | -6
CN1C(=O)c2cc(NC(=O)Cc3ccccc3)ccc2OC[C@@H]2O[C@H](CC(=O)O)CC[C@@H]21 | 0 | -2 | 4 | ? | / | -2
CCNC(=O)C[C@H]1CC[C@H]2[C@H](COc3ccc(NC(=O)c4ccc(F)c(F)c4)cc3C(=O)N2C)O1 | 2 | 0 | 0 | 88* | / | 1
O=C(OC1CCOC1=O)c1cc(-c2ccccc2)nc2ccccc12 (stereo not drawn) | / | / | / | / | -6 | /
O=C(COC(=O)C1CC(=O)N(Cc2ccco2)C1)Nc1ccccc1[N+](=O)[O-] (stereo not drawn) | 4 | -2 | 2 | -7 | -5 | -5
CNc1cc(-c2ccc(O)cc2C)ncn1 | 7 | -1 | -1 | 29* | -5 | 1
CCNC(=S)N/N=C/c1cc(C)ccc1C | 3 | -2 | / | 7 | -3 | -3
CC(=O)C1=C(C)N(Cc2ccccc2)C(=O)N[C@H]1c1cccc(C(F)(F)F)c1 | -32 | -1 | -8 | / | -12 | -8
COc1cccc(C2Oc3ccccc3C3CC(c4cccs4)=NN32)c1 (stereo not drawn) | -29* | 1 | -8 | 81* | -16 | /
